D1 potentiator = Potentiators of Human D1 Dopamine Receptor: qHTS | HEK293 TREx D1 cells, calcium flux, dopamine EC20 potentiation | potentiation, % at 10 µM | 0.036% of 360,000 active | AID 504651, 2011; in the data active means potentiation above about 30%; further: 0% is about no effect
Target sequence (P21728 whole entry, looked up): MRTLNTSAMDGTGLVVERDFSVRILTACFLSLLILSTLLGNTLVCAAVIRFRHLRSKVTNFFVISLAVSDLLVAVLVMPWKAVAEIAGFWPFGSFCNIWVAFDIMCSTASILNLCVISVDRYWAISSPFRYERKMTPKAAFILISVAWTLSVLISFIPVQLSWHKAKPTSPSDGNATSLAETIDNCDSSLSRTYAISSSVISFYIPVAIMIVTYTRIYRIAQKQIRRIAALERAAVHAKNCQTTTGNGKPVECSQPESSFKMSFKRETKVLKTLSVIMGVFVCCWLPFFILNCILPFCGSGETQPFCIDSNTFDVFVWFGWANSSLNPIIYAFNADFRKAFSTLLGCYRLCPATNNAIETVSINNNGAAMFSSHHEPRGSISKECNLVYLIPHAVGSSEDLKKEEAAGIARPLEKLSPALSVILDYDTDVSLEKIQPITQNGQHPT
D1 ag = Allosteric Agonists of the Human D1 Dopamine Receptor: qHTS. HEK293 T-REx D1 cells, calcium flux, agonist mode. activation, % at 2 µM. 1% of 360,000 active. AID 504660, 2011. D(1A) dopamine receptor (Homo sapiens), P21728; in the data active means activation above about 30%; further: 0% is about no effect
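Tetracycline-induced HEK293 TREx D1 cells, force-coupled to calcium signalling, were dye-loaded with a no-wash calcium kit. Compound was pin-added after a 10 s baseline. Fluorescence was read kinetically at 1 cycle/s for 180 s, with calcium rises flagged as agonism.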
D3 ag = qHTS of D3 Dopamine Receptor Agonist: qHTS; 0.58% of 410,000 active; max activation, %; AID 652048, 2013; D3R DiscoveRx beta-arrestin cells, luminescence, 90 min; in the data active means max activation above about 30%; further: 0% is about no effect
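Cells at 1500/well, incubated overnight, then treated with pinned compounds (dopamine as control) for 90 min at 37 degrees C. DiscoveRx reagent added for 30 - 60 minutes at room temperature; luminescence read.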
D1 antag = Antagonist of Human D 1 Dopamine Receptor: qHTS; D(1A) dopamine receptor (Homo sapiens), P21728; AID 504652, 2011; 3.2% of 360,000 active; HEK293 TREx D1 cells, calcium flux, dopamine EC80; stronger effect = lower value; activity change, negative = inhibition, % at 10 µM; in the data active means activity change below about -30%; further: on the % scale 0 is the no-effect control and ±100 the full control effect
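Tetracycline-induced HEK293 Trex D1 cells, force-coupled to calcium, dye-loaded; compounds added and read 180 s, then EC80 dopamine added and calcium flux tracked kinetically another 180 s.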
DRD3 antagonist = qHTS of D3 Dopamine Receptor Antagonist: qHTS; max response, negative = inhibition, %; D3R cells, DiscoveRx beta-arrestin luminescence, antagonist mode; stronger effect = lower value; D(3) dopamine receptor (Homo sapiens), P35462; AID 652054, 2013; 2.5% of 360,000 active; in the data active means max response below about -50%; inconclusive means no clear call, values can overlap the other calls; further: on the % scale 0 is the no-effect control and ±100 the full control effect
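Cells plated overnight at 1500 cells/well, then exposed to library compounds with dopamine controls for 90 minutes at 37 degrees C. DiscoveRx reagent added for 30–60 minutes at room temperature; luminescence read, quantitative HTS format.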
Active calls of the source: *; ! = not active in a repeat. Compounds with a hit are over-represented: about 6.1% of the library has one in this group of screens.

Screening COCCNC(=O)C1CCC(CNS(=O)(=O)c2cccc3nsnc23)CC1 (centres undefined) returned D1 potentiator 2, D1 ag 1, D3 ag 1, D1 antag 34 and DRD3 antagonist 2.
For COc1ccc(CCn2c(=O)c3cccnc3n(Cc3ccc([N+](=O)[O-])cc3)c2=O)cc1OC the results were D1 potentiator -12, D1 ag 4, D3 ag 7, D1 antag -46* and DRD3 antagonist 18.
`COc1cc(C2/C(=C(\O)c3ccc4c(c3)OCCO4)C(=O)C(=O)N2c2nnc(C)s2)cc(OC)c1OC` (centres undefined) gave D1 potentiator -3, D1 ag 5, D3 ag -7, D1 antag -8 and DRD3 antagonist 12.
`CSc1cccc(CN2CCC(CCC(=O)NC3CC3)CC2)c1` gave D1 potentiator -4, D1 ag 3, D3 ag -6, D1 antag -49* and DRD3 antagonist inconclusive.
For Cn1ccnc1SCC(=O)Nc1cccc(C(F)(F)F)c1 the results were D1 potentiator 0, D1 ag 2, D3 ag -13, D1 antag -19 and DRD3 antagonist -10.
For CC(C)(C)C1CCC(OCC(O)CN2CCN(c3ccccn3)CC2)CC1 (centres undefined) the results were D1 potentiator -2, D1 ag 5, D3 ag 65*, D1 antag -3 and DRD3 antagonist -4.
CCOc1ccc(-c2noc(CCCC(=O)NC3CCCC3)n2)cc1OC was read as D1 ag 0, D3 ag -16, D1 antag -85* and DRD3 antagonist -7.
`c1ccc(-c2ccc3c(c2)c2c4n3CCN=C4CCC2)cc1` gave D1 potentiator 1, D1 ag 3, D3 ag -7, D1 antag 5 and DRD3 antagonist -10.
Screening OC(COc1ccc(Cl)cc1)CN1CCN(c2cccc(Cl)c2)CC1 (centres undefined) returned D1 potentiator 8, D1 ag 6, D3 ag 1, D1 antag -3 and DRD3 antagonist inconclusive.
For CCc1cc(OCCCCNCc2ccccc2)ccc1Cl the results were D1 potentiator 9, D1 ag 51*, D3 ag -13, D1 antag -1 and DRD3 antagonist inconclusive.
COc1ccc2c(c1)CC(C(=O)Nc1c(C)cc(C)cc1C)CO2 (centres undefined) was read as D1 potentiator -3, D1 ag 0, D3 ag 3 and D1 antag -8.
Screening Cc1noc(/C=C/N(C)C)c1S(=O)(=O)N1CCCC(C(=O)NCc2ccccc2Cl)C1 (centres undefined) returned D1 potentiator -4, D1 ag 2, D3 ag -19, D1 antag -51* and DRD3 antagonist -20.
`Clc1ccc2nc(-c3ccccn3)c(Nc3ccc4c(c3)OCO4)n2c1` gave D1 potentiator -2, D1 ag 1, D3 ag -18, D1 antag 1 and DRD3 antagonist -60*.
`CC(=O)Nc1ccc(NC(=O)c2cc([N+](=O)[O-])cc([N+](=O)[O-])c2)cc1` gave D1 potentiator -7, D1 ag 2, D3 ag 0, D1 antag -4 and DRD3 antagonist 9.
Cc1ccc(S(=O)(=O)N2c3ccccc3OCC2C(C)(C)C)cc1 (centres undefined) was read as D1 potentiator -6, D1 ag 1, D3 ag -5, D1 antag 0 and DRD3 antagonist -15.
For CC1(C(=O)NS(=O)(=O)c2cccc(Cl)c2)CCN1C(=O)C1(c2ccc(Cl)cc2)CCC1 (centres undefined) the results were D3 ag -6 and DRD3 antagonist -21.
O=C(CN1C(=O)NC2(CCCCC2)C1=O)N1CCN(S(=O)(=O)c2ccc(F)c(F)c2F)CC1 was read as D1 potentiator -3, D1 ag 0, D3 ag -16, D1 antag -2 and DRD3 antagonist -4.
For O=c1[nH]c(=O)n(Cc2ccco2)c2c1C(C(F)(F)F)(C(F)(F)F)N=C(CCC1CCCCC1)N2 the results were D1 potentiator -5, D1 ag 26, D3 ag -5, D1 antag 23 and DRD3 antagonist -28.
For Cc1ccc(NC(=O)Cc2ncon2)cc1Cl the results were D1 potentiator -3, D1 ag 1, D3 ag 1, D1 antag -45* and DRD3 antagonist 6.
For Cc1c(C(=O)N2CCCC(C(F)(F)F)C2)oc2ccccc12 (centres undefined) the results were D1 potentiator -5, D1 ag 2, D3 ag -12, D1 antag 4 and DRD3 antagonist 9.
For COc1ccc(C(CCN2CCCC(C)C2)c2c(OC)cc(OC)c3c(C)cc(=O)oc23)cc1 (centres undefined) the results were D1 potentiator 2, D1 ag 5, D3 ag -67, D1 antag 14 and DRD3 antagonist -89*.
CCOc1ccc(/C=C/C(=O)c2ccccc2)cc1 was read as D1 potentiator -1, D1 ag 2, D3 ag 1, D1 antag -2 and DRD3 antagonist 21.
For COc1ccc(-n2c(=O)c(CCC(=O)N3CCN(c4cccc(OC)c4)CC3)nc3ccccc32)cc1 the results were D3 ag -4 and DRD3 antagonist -15.
For Cc1ccc(NC(=O)C2CCN(S(=O)(=O)c3cccs3)CC2)cc1 the results were D1 potentiator -11, D1 ag 22, D3 ag -6, D1 antag -37*! and DRD3 antagonist -20.
`CC12CCC(=O)N1C(C(=O)N1CCN(c3cccc(Cl)c3)CC1)CS2` (centres undefined) gave D1 ag 9, D3 ag 23, D1 antag -61* and DRD3 antagonist 11.
CCOC(=O)N1CCN(c2c(NC3CCN(Cc4ccccc4)CC3)c(=O)c2=O)CC1 was read as D1 ag 2, D3 ag -22, D1 antag 1 and DRD3 antagonist -51*.
Cc1onc(-c2c(Cl)cccc2Cl)c1C(=O)NCCCN1CCOCC1 was read as D1 potentiator -7, D1 ag 0, D3 ag -22, D1 antag -10 and DRD3 antagonist 1.
For Cn1c(C(=O)N2CCC(C(=O)N3CCN(Cc4ccc5c(c4)OCO5)CC3)CC2)cc2sccc21 the results were D1 potentiator 6, D1 ag 3, D3 ag -9, D1 antag -16 and DRD3 antagonist 0.
O=c1c([N+](=O)[O-])c(O)c2ccccc2n1Cc1ccccc1 was read as D1 potentiator -2, D1 ag 8, D3 ag 0, D1 antag 4 and DRD3 antagonist 8.
For O=C1C(Cl)=C(N2CCCC2)C(=O)N1c1ccc(F)cc1 the results were D1 potentiator -5, D1 ag 9, D3 ag -1, D1 antag -33* and DRD3 antagonist 18.

Bioassay records (PubChem)
